Results filed as inconclusive are left out. The source made the active and inactive calls. The calls were made as follows, unless noted: active = hit-call score of the fitted dose curve at least 0.9, where 1 is the maximum; inactive = score below 0.9.
Tests used:
[1] = read-out: Interleukin-1 alpha (IL1a), IL1A (gene 3552); assay: BSK_LPS_IL1a: BioMAP Diversity Plus: LPS Assay for Interleukin-1 alpha (IL1a) Biomarker Activity (AID 2283080); details: primary human HUVEC with PBMC; actives raise or lower the signal
Method in brief: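 Human umbilical vein endothelial cells co-cultured with peripheral blood mononuclear cells were LPS-stimulated and exposed to test chemicals for 24 h. IL-1 alpha was quantified by ELISA, with bidirectional curve fitting against DMSO as the negative control and baseline.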

[2] = read-out: Monocyte Chemoattractant Protein-1 (MCP1), CCL2 (gene 6347); assay: BSK_LPS_MCP1: BioMAP Diversity Plus: LPS Assay for Monocyte Chemoattractant Protein-1 (MCP1) Biomarker Activity (AID 2283081); details: primary human HUVEC with PBMC; actives raise or lower the signal
Method in brief: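 HUVEC plus PBMC co-culture (human primary cells, LPS system) exposed to test chemical for 24 h; MCP-1 measured by ELISA. Bidirectional curve fitting against DMSO baseline; parallel SRB total-protein staining flags overt cytotoxicity.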

[3] = BSK_LPS_PGE2: BioMAP Diversity Plus: LPS Assay for Prostaglandin E2 (PGE2) Biomarker Activity (AID 2283082); details: primary human HUVEC with PBMC; actives raise or lower the signal;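 as to AC50: secreted prostaglandin E2 measured by ELISA in LPS-stimulated co-culture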
Method in brief: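 HUVEC plus human PBMC co-culture stimulated with LPS; secreted PGE2 quantified by ELISA 24 h after chemical dosing. Activity fitted bidirectionally against DMSO baseline; parallel SRB staining (0.1% SRB after 10% TCA fixation, 560 nm) flags overt cytotoxicity.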

[4] = read-out: Macrophage colony-stimulating factor (MCSF), CSF1 (gene 1435); assay: BSK_LPS_MCSF: BioMAP Diversity Plus: LPS Assay for Macrophage colony-stimulating factor (MCSF) Biomarker Activity (AID 2283083); details: primary human HUVEC with PBMC; actives raise or lower the signal
Method in brief: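 Human umbilical vein endothelial cells co-cultured with peripheral blood mononuclear cells were exposed to compound for 24 h. M-CSF levels were measured by ELISA, and bidirectional curve fitting used DMSO as the negative control and baseline.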

[5] = read-out: Tissue Factor, F3 (gene 2152); assay: BSK_LPS_TissueFactor: BioMAP Diversity Plus: LPS Assay for Tissue Factor Biomarker Activity (AID 2283084); details: primary human HUVEC with PBMC; actives raise or lower the signal
Method in brief: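 Human umbilical vein endothelial cells co-cultured with peripheral blood mononuclear cells were dosed and stimulated with LPS. Cell-surface CD142 was quantified by ELISA at 24 h. Activity was fitted bidirectionally against DMSO baseline.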

[6] = read-out: Tumor necrosis factor (Homo sapiens) (UniProt P01375); assay: BSK_LPS_TNFa: BioMAP Diversity Plus: LPS Assay for Tumour Necrosis Factor alpha (TNFa) Biomarker Activity (AID 2283085); details: primary human HUVEC with PBMC; actives raise or lower the signal
Method in brief: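 Human umbilical vein endothelial cells co-cultured with PBMC and stimulated with LPS. TNFa was measured by ELISA 24 h after chemical dosing, fitted bidirectionally relative to DMSO.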

[7] = read-out: Vascular cell adhesion molecule 1 (VCAM1), VCAM1 (gene 7412); assay: BSK_LPS_VCAM1: BioMAP Diversity Plus: LPS Assay for Vascular cell adhesion molecule 1 (VCAM1) Biomarker Activity (AID 2283086); details: primary human HUVEC with PBMC; actives raise or lower the signal
Method in brief: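 Human umbilical vein endothelial cells co-cultured with PBMC and stimulated with LPS; VCAM-1 measured by ELISA 24 h after dosing. Bidirectional curve fitting against DMSO baseline; cytotoxicity tracked in parallel by SRB total-protein staining.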

CD38, CD38 (gene 952) = assay: BSK_SAg_CD38: BioMAP Diversity Plus: SAg Assay for CD38 Biomarker Activity (AID 2283087); details: primary human HUVEC with PBMC; actives raise or lower the signal
Method in brief: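 Human HUVEC plus PBMC co-culture stimulated with superantigen; CD38 measured by ELISA 24 h after chemical dosing. Fluorescence read-out, bidirectional fit against DMSO; cytotoxicity tracked in parallel by SRB and Alamar Blue.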

CD40, CD40 (gene 958) = assay: BSK_SAg_CD40: BioMAP Diversity Plus: SAg Assay for CD40 Biomarker Activity (AID 2283088); details: primary human HUVEC with PBMC; actives raise or lower the signal
Method in brief: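 Human umbilical vein endothelial cells co-cultured with PBMC; CD40 levels measured by ELISA with fluorescence read-out 24 h after chemical dosing. Gain or loss of signal fitted bidirectionally against DMSO baseline.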

CD69, CD69 (gene 969) = assay: BSK_SAg_CD69: BioMAP Diversity Plus: SAg Assay for CD69 Biomarker Activity (AID 2283089); details: primary human HUVEC with PBMC; actives raise or lower the signal;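 as to AC50: cell surface CD69 protein quantified by ELISA with fluorescence detection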
Method in brief: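 HUVEC co-cultured with PBMC were dosed with chemical, and CD69 was measured by ELISA with fluorescence read-out 24 h later. Bidirectional curve fitting used DMSO as negative control and activity baseline.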

[8] = read-out: Monocyte Chemoattractant Protein-1 (MCP1), CCL2 (gene 6347); assay: BSK_SAg_MCP1: BioMAP Diversity Plus: SAg Assay for Monocyte Chemoattractant Protein-1 (MCP1) Biomarker Activity (AID 2283090); details: primary human HUVEC with PBMC; actives raise or lower the signal
Method in brief: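 MCP-1 levels in the endothelial–PBMC SAg co-culture were quantified by ELISA at 24 h post-dosing; both increases and decreases versus DMSO scored. Cytotoxicity monitored by SRB total protein in parallel cultures.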

[9] = read-out: E-selectin (Homo sapiens) (UniProt P16581); assay: BSK_SAg_Eselectin: BioMAP Diversity Plus: SAg Assay for Eselectin Biomarker Activity (AID 2283091); details: primary human HUVEC with PBMC; actives raise or lower the signal
Method in brief: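 HUVEC co-cultured with PBMC, compound dosed then read at 24 h; E-selectin measured by ELISA. Activity fitted bidirectionally against DMSO as negative control and baseline.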

[10] = read-out: Monokine induced gamma interferon (MIG), CXCL9 (gene 4283); assay: BSK_SAg_MIG: BioMAP Diversity Plus: SAg Assay for Monokine induced gamma interferon (MIG) Biomarker Activity (AID 2283092); details: primary human HUVEC with PBMC; actives raise or lower the signal
Method in brief: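 HUVEC plus human PBMC co-culture, chemicals dosed and MIG (CXCL9) quantified by ELISA at 24 h. Bidirectional curve fitting against DMSO as negative control and baseline, so both gain and loss of signal count as activity.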

[11] = BSK_SAg_PBMCCytotoxicity: PBMC Cytotoxicity Assessment in the BioMAP Diversity Plus: SAg Assay (AID 2283093); details: primary human HUVEC with PBMC;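 also: PBMC viability measured as Alamar Blue reduction fluorescence at 546/580 nm; fitted both ways against DMSO so a hit may be loss or gain of signal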
Method in brief: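 HUVEC/PBMC co-culture; PBMC exposed to chemical 1 h before SEB and TSST-1 activation (20 ng/mL each), incubated 90 h, then Alamar Blue 6 h, fluorescence 546/580 nm. Bidirectional fit versus DMSO baseline.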

[12] = read-out: Interleukin-8 (IL8), CXCL8 (gene 3576); assay: BSK_SAg_IL8: BioMAP Diversity Plus: SAg Assay for Interleukin-8 (IL8) Biomarker Activity (AID 2283094); details: primary human HUVEC with PBMC; actives raise or lower the signal
Method in brief: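 Human umbilical vein endothelial cells co-cultured with PBMC, stimulated with superantigen; IL-8 measured by ELISA 24 h after chemical dosing. Bidirectional fitting versus DMSO; SRB staining in parallel cultures tracks cytotoxicity.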

[13] = BSK_SAg_Proliferation: Cell Proliferation Assessment in the BioMAP Diversity Plus: SAg Assay (AID 2283095); details: primary human HUVEC with PBMC
Method in brief: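 Human umbilical vein endothelial cells co-cultured with PBMC; sulforhodamine B total-protein staining (0.1% SRB after 10% TCA fixation, absorbance 560 nm) at 96 h in sub-confluent culture. Fitted bidirectionally against DMSO.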

[14] = BSK_SAg_SRB: Viability Assessment in the BioMAP Diversity Plus: SAg Assay (AID 2283096); details: primary human HUVEC with PBMC;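 also: cells read one day after compound addition; hits may be either gain or loss of signal compared with DMSO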
Method in brief: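 Human umbilical vein endothelial cells co-cultured with PBMC, read 24 h after compound dosing. Total protein measured by sulforhodamine B staining (0.1% SRB after 10% TCA fixation, absorbance 560 nm); bidirectional fit versus DMSO baseline.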

[15] = molecular target: human CYP19A1, CYP19A1 (gene 1588) (UniProt P11511); assay: NVS_ADME_hCYP19A1: NovaScreen (NVS) CYP450-related Enzyme Activity (ADME) Assay for human CYP19A1 (AID 2283098; active = hit-call score of the fitted dose curve at least 0.9, where 1 is the maximum;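 as to AC50: potency for inhibitors seen as loss of fluorescent enzyme signal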)
Method in brief: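 Recombinant enzyme in a cell-free format, read 0.5 h after dosing by fluorescence from a fluorogenic substrate. Loss of signal was fitted against acetonitrile as baseline. Primary screen in duplicate at 10 uM, actives then tested in concentration series.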

Measured: AC50

Chain of human CYP19A1, CYP19A1 (gene 1588) (P11511 whole entry, looked up): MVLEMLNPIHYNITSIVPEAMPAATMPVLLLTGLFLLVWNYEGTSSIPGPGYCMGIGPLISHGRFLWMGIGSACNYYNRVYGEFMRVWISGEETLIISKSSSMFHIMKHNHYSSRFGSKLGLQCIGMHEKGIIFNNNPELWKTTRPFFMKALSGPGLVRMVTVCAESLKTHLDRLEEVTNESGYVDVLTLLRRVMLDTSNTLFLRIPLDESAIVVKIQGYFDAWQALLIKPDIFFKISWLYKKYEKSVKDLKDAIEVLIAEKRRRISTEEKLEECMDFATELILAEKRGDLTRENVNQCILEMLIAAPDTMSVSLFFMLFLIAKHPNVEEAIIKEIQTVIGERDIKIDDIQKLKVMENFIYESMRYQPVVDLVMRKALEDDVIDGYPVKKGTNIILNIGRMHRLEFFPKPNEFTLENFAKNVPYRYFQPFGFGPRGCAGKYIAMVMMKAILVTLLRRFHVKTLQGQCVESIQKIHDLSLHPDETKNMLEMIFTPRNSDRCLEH
Chain of Tumor necrosis factor (Homo sapiens) (P01375 whole entry, looked up): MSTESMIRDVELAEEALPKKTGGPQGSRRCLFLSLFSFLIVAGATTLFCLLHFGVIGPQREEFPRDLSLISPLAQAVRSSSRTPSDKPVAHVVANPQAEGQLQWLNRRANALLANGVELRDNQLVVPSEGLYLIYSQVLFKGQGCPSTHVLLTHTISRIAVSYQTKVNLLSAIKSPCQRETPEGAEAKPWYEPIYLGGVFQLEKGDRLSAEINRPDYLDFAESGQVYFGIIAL
Chain of E-selectin (Homo sapiens) (P16581 whole entry, looked up): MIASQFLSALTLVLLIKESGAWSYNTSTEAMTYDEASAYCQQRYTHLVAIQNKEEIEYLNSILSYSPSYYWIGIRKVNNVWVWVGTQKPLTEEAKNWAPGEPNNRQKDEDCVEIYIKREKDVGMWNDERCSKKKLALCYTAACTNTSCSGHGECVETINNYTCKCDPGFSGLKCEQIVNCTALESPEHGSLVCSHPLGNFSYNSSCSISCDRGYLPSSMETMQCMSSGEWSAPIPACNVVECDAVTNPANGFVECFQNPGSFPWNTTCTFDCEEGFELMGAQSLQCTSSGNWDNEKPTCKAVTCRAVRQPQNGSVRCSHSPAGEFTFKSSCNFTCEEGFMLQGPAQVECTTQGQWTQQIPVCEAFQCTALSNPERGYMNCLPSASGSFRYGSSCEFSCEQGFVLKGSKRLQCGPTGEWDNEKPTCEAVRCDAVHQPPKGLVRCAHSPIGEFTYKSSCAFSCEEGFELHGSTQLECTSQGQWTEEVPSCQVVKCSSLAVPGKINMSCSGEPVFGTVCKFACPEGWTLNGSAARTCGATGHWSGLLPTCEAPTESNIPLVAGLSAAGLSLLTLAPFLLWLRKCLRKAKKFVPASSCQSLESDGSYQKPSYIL

CC(C1CC1)C(O)(Cn1cncn1)c1ccc(Cl)cc1 (configuration not stated)
active: [6] 4.36 µM | [15] 5.27 µM
inactive: all other assays above

CCCOc1nn(C(=O)NS(=O)(=O)c2ccccc2C(=O)OC)c(=O)n1C
not listed: [7] | CD40, CD40 (gene 958) | [15]
inactive: all other assays above

CC(Oc1cccc(Cl)c1)C(=O)O (configuration not stated)
not listed: [7] | CD40, CD40 (gene 958) | [15]
inactive: all other assays above

Nc1nc(N)nc(NC2CC2)n1
not listed: [7] | [15]
inactive: all other assays above

CSc1nc(NC(C)C)nc(NC(C)C)n1
active: [6] 4.47 µM | [8] 36.5 µM
not listed: CD40, CD40 (gene 958)
inactive: all other assays above

CCNc1nc(Cl)nc(NC(C)(C)C#N)n1
active: [6] 3.97 µM | [9] 4.59 µM
not listed: [7] | CD40, CD40 (gene 958) | [15]
inactive: all other assays above

O=c1ccc(=O)[nH][nH]1
not listed: [7] | CD40, CD40 (gene 958) | [15]
inactive: all other assays above

CCCCOC(=O)c1ccccc1C(=O)O
not listed: [7]
inactive: all other assays above

CCOP(=O)(SC(C)CC)N1CCSC1=O (configuration not stated)
not listed: [12] | [15]
inactive: all other assays above

CNC(=O)ON=C(C)SC
active: [3] 0.564 µM
not listed: [7] | CD40, CD40 (gene 958)
inactive: all other assays above

CNC(=O)ON=C(SC)C(=O)N(C)C
active: [13] 20 µM
not listed: [7]
inactive: all other assays above

CCOP(=S)(OCC)Oc1ccc([N+](=O)[O-])cc1
active: [3] 20 µM | [4] 20 µM | CD38, CD38 (gene 952) 20 µM | CD69, CD69 (gene 969) 32.4 µM | [9] 32.8 µM | [13] 32.1 µM
not listed: [2] | [7] | CD40, CD40 (gene 958)
inactive: all other assays above

From PubChem BioAssay (EPA / NIEHS)
